High-throughput results deposited in PubChem by National Center for Advancing Translational Sciences (NCATS).
ClpP mod: qHTS Assay for Activators of ClpP | ATP-dependent Clp protease proteolytic subunit (Bacillus subtilis (strain 168)), P80244 | purified B. subtilis ClpP, FRET peptide cleavage, 20 min | Potency, µM (series often up to 57.5 µM), for inactives: at the highest dose activity change, negative = active | actives 1.9% (n = 340,000) | AID 651965, 2013; active = well fitted falling curve with a large enough effect; inconclusive = small, poorly fitted or top-dose-only effect; inactive = no such curve, though single readings can be large or run the other way; also: the source files actives as falling curves though it sought activators and does not explain the sign; nearly all actives have a fitted effect of over 65% in size
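Purified B. subtilis ClpP, 10 microg/mL final in Tris/HCl pH8 with KCl, BSA, glycerol and Tween-20, cleaved an Abz/nitrotyrosine-quenched decapeptide. Fluorescence (ex 320, em 430) was read at 0 and 20 min at room temperature. Delta was normalized to 5.8 microM ADEP and DMSO/no-enzyme controls.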
TDP1 cell noCPT: qHTS for Inhibitors of human tyrosyl-DNA phosphodiesterase 1 (TDP1): qHTS in cells in absence of CPT; DT40 Tdp1-/- hTDP1 cells, no CPT, ATP luminescence, 48 h; Potency, µM (titrated, usually from 46.2 µM), for inactives: at the highest dose activity change, negative = growth inhibition, actives largely listed as inhibitors; actives 15% (n = 420,000); also: % is scaled to controls: 0 for no effect and ±100 for the full control effect; nearly all actives have a fitted effect of over 55% in size
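Chicken DT40 Tdp1-/- cells complemented with human TDP1, screened without camptothecin (DMSO vehicle only), 400 cells/well. Compounds pin-transferred, cells incubated at 37 °C for at least 48 hr. Growth read as ATP-dependent luminescence (CellTiter-Glo, 30 min at RT).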
DT40 TDP1 CPT: DT40-hTDP1 cell growth loss with CPT; chicken DT40 Tdp1-/-;hTDP1 cells + 20 nM CPT, ATP luminescence, 48 h; Potency, µM (top dose mostly 46.2 µM), without a hit: at the top dose activity change, negative = growth inhibition, actives largely listed as inhibitors; actives 12% (n = 420,000); AID 686979; also: % is scaled to controls: 0 for no effect and ±100 for the full control effect; nearly all actives have a fitted effect of over 55% in size
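Cell growth measured by CellTiter-Glo luminescence after a minimum 48 h, 37 C compound exposure with 20 nM CPT in Tdp1-knockout DT40 cells stably expressing hTDP1, seeded 400/well; qHTS titration format.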
TDP1 inh: blocks human tyrosyl-DNA phosphodiesterase 1; Q9NUW8; recombinant TDP1, AlphaScreen DNA substrate cleavage; Potency, µM (doses to about 130 µM), without a hit: at the highest dose activity change, negative = inhibition, usual class: inhibitors; actives 0.28% (n = 350,000); also: % is scaled to controls: 0 for no effect and ±100 for the full control effect; nearly all actives have a fitted effect of over 40% in size
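Recombinant human Tdp1 (E. coli-expressed, 1 nM final) preincubated with compounds 15 min at room temperature, then 5'-biotin/3'-phosphotyrosine-FITC DNA substrate (15 nM final) added for 5 min. AlphaScreen beads (10 ug/ml final) added 10 min; cleavage lowers signal.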
An asterisk follows results filed as active; ? = inconclusive; · = not tested or not shown; ! = not confirmed by another sample; [ ] = another dose, or the depositor's remark. Shown are actives, neighbours in structure and some others; about 17% of the full set was active somewhere. Unless noted, calls follow the shape of the dose curve; as a rule, active = well fitted curve in the direction sought with a large enough effect; inconclusive = small, poorly fitted or top-dose-only effect, or another doubt; inactive = no such curve, though single readings can be large; an effect the other way counts as inactive or inconclusive. Potency is read from the fitted curve at half-maximal effect.

SMILES	ClpP mod	TDP1 cell noCPT	DT40 TDP1 CPT	TDP1 inh
CCN(Cc1cc2cc(C)ccc2[nH]c1=O)C(=O)c1cccc(OC)c1	?	?	?	-1%
C[C@H](NC(=O)c1nc[nH]c1C(=O)N1CCNCC1)C(=O)OCc1ccccc1	2%	6%	-1%	1%
N=c1oc2ccc(Br)cc2cc1C(=O)NCc1ccc(F)cc1	0%	8.2µM*	?	3%
CC(C)(C)CC(C)(C)Nc1c(-c2ccc(O)cc2)nc2cnccn12	22µM*	26µM*	18µM*	·
Cc1c(C(C)C)c(=O)n(-c2ccc(S(=O)(=O)NC(C)C)cc2)n1C	·	13µM*	?	5%
Cc1c(C(=O)Nc2c(F)cccc2F)sc2ncn(CC(=O)N3CCCCC3)c(=O)c12	-2%	7%	-9%	1%
CCc1ccc(Nc2n[n+](-c3ccccc3)c(-c3cc(OC)c(OC)cc3Br)s2)cc1	1%	?	16µM*	·
O=C(/C=C/c1ccccc1)CCN1CCOCC1	-2%	1.5µM*	0.92µM*	·
COc1ccc(C)cc1NC(=O)C1CCN(S(=O)(=O)c2c(C)noc2/C=C/c2ccco2)CC1	-6%	-28%	-15%	5%
CN(C)C(=O)CCc1ccc2c3c([nH]c2c1)[C@]1(C)[C@@H](C(=O)N2CCCCC2)C[C@H](CC(=O)NCc2cccc(C(F)(F)F)c2)C(=O)N1CC3	-1%	21µM*	21µM*	2%[56.1 µM]
CC(C)NC(=O)c1ccc(-c2ccc(F)c(F)c2)c2ccoc12	4%	23µM*	26µM*	·
Cc1cccc(NC(=O)c2sc3nc4c(cc3c2N)CN(Cc2ccccc2)CC4)c1	-10%	18µM*	15µM*	-2%
O=c1[nH]c(CN2CCN(C/C=C/c3ccccc3)CC2)nc2cc(Cl)ccc12	0%	21µM*	?	0%
CCOC(=O)C1Nc2ccccc2C2C(O)C(O)CC12 (stereo not given)	-11%	?	29µM*	·
O=C(Cc1ccc(NC(=O)C2CCCN(C(=O)C3CC3)C2)cc1)Nc1ccc(C(=O)N2CCOCC2)cc1 (stereo not given)	0%	-6%	4%	·
COc1cc2c(cc1OC)C(C)N(C(=O)c1cc(Cl)nc(Cl)c1)CC2 (stereo not given)	-4%	?	7.3µM*	·
COc1ccc(S(=O)(=O)Nc2ccc(-c3cn4ccsc4n3)cc2)cc1C	1%	12%	4%	5%
COc1ccc(-c2coc3ccc(OC4OC(COC(C)=O)C(OC(C)=O)C(OC(C)=O)C4OC(C)=O)c(OC(C)=O)c3c2=O)cc1 (stereo not given)	·	8.4µM*	?	13%[56.1 µM]
O=[N+]([O-])c1ccc(-c2csc(N3CCc4ccccc4C3)n2)cc1	-5%	-1%	-12%	2%
COc1ccc(-c2ccc(SCC(=O)Nc3cccc(C(C)=O)c3)nn2)cc1OC	·	18µM*	13µM*	1%
COc1nc(Nc2ccc(OC)c(Cl)c2)nc(OC)n1	0%	?	-14%	1%
CC(=O)Nc1cc[n+](CC(=O)c2ccc(Cl)cc2)cc1	·	-11%	8%	2%
COc1cc(/C=N/NC(=O)Nc2cccc3nsnc23)cc(OC)c1OC	4%	?	?	6%
C(=C\c1ccccc1)/C=N/Nc1nc(N2CCCCC2)nc(N2CCCCC2)n1	0%	12µM*	12µM*	8%
CN(C)c1ccc(C(CNC(=O)c2ccccc2C(F)(F)F)N2CCOCC2)cc1 (stereo not given)	-2%	-20%	-10%	4%
SMILES	ClpP mod	TDP1 cell noCPT	DT40 TDP1 CPT	TDP1 inh
CCN(CC)S(=O)(=O)c1ccc(N/N=C(\C)c2ccncc2)nc1	·	?	23µM*	-2%
N#Cc1ccsc1NC(=O)C1CCN(C(=O)c2ccc(Cl)cc2)CC1	-6%	?	?	-3%
Cc1cc(=O)oc2cc(OCC(=O)NCc3ccccn3)ccc12	25µM*	3%	-1%	-2%
CC1(C)C(C=C(Cl)Cl)C1C(=O)N/N=C/c1ccccc1F (stereo not given)	·	29µM*	?	·
C[C@H]1CN([C@@H](C)CO)C(=O)CCCn2cc(nn2)CO[C@@H]1CN(C)C(=O)OCc1ccccc1	-3%	-2%	5%	·
Cc1ccc(OCCn2cc(/C=C3\C(=O)NN(c4ccccc4)C3=O)c3ccccc32)cc1	18µM*	26µM*	16µM*	7%
CC(NC(=O)C(c1ccccc1)c1ccccc1)C(=O)N1CCCCC1 (stereo not given)	-2%	-24%	-8%	2%
N#Cc1ncn(C2OC(CO)C(O)C2O)c1N (stereo not given)	-1%	5.8µM*	5.8µM*	·
COc1cc(NC(=O)CNC(=O)Cn2ccc3ccccc3c2=O)cc(OC)c1OC	-9%	?	-20%	-5%
Cc1ccccc1OCC(=O)N/N=C/c1ccc([N+](=O)[O-])o1	-2%	8.2µM*	10µM*	?
CSc1cccc(NC(=O)C2CCN(S(=O)(=O)c3ccc(F)cc3)CC2)c1	0%	21µM*	?	3%
CSc1ccc(-c2nnc(NC(=O)c3ccc4c(c3)OCCO4)o2)cc1	4%	?	?	11%
CCN(CC)S(=O)(=O)c1ccc2c(c1)oc(=O)n2CC(=O)NC1CCCCC1	-1%	0%	-27%	1%
COc1ccc(CN2CCN(C(=O)c3ccc(S(=O)(=O)N4CCCCCC4)cc3)CC2)cc1F	0%	21µM*	21µM*	-1%
CC(=O)Nc1ccc(S(=O)(=O)N2CCCC2)cc1	1%	-21%	?	·
CCOC(=O)C1CCCN(C(=O)c2cc(Nc3ccc(OC)c(OC)c3)nc3ccccc23)C1 (stereo not given)	0%	16µM*	?	4%
O=C(O)c1ccccc1-c1ccccc1C(=O)Nc1ccc2c(c1)CCC2	1%	16%	10%	·
Cc1ccc(C(=O)CC(=O)COc2ccc(Cl)cc2C)cc1	·	5.8µM*	4.1µM*	-2%
COc1cc([N+](=O)[O-])cc(/C=N/NC(=O)C(C)Nc2ccccc2C)c1O (stereo not given)	1%	18µM*	15µM*	11%
CCc1nc(NCCN2CCOCC2)c(C#N)c2c1CCCC2	-14%	-20%	3.3µM*	7%
Cn1c(N)c(C(=O)COC(=O)c2cc(S(=O)(=O)NCc3ccccc3)ccc2O)c(=O)n(C)c1=O	-4%	12%	10%	·
CC1(C)N=C(N)N=C(N)N1c1ccc(Cl)cc1	·	0.34µM*	?	·
C[N+](C)(CC#Cc1ccccc1)CC(=O)c1ccccc1	-2%	16µM*	18µM*	3%
Cc1cc(C)nc(N/N=C/C2=C(N3CCOCC3)C(=C\c3ccc(Cl)cc3)/CC2)n1	·	16µM*	23µM*	7%
Cc1sc2ncn(CC(=O)NCc3ccco3)c(=O)c2c1-c1ccccc1	·	-2%	12%	2%
CC(=O)Nc1c2c(nn1-c1ccccc1)CSC2	-1%	1%	3%	2%
O=C(N[C@@H]1C/C=C\C[C@H](CC(=O)N(CCO)Cc2ccccc2)C(=O)NC[C@@H](c2ccccc2)OC1=O)OCC1c2ccccc2-c2ccccc21	2%	5.8µM*	6.5µM*	-1%
